# Reference: PubChem BioAssay (EPA / NIEHS)
# Where a structure was tested more than once in an assay, its records may differ in their call. The source made the active and inactive calls. The calls were made as follows, unless noted: active = hit-call score of the fitted dose curve at least 0.9, where 1 is the maximum; inactive = score below 0.9.
# Test system: SERPINA7 (gene 6906)
# Experiment: CCTE_GLTED_hTBG: CCTE's human Thyroxine-binding Globulin (TBG) Inhibition Assay, Great Lakes Toxicology and Ecology Division (GLTED) Lab (AID 2284343; active = hit-call score of the fitted dose curve at least 0.9, where 1 is the maximum;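 also: active chemicals lower fluorescence versus DMSO baseline by displacing probe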)
# Summary of the method: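 Cell-free displacement of the fluorescent probe ANSA from human thyroxine-binding globulin after 2 h exposure. Read-out at ex 380/em 475 nm; DMSO baseline.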
Compound,AC50,outcome
CCC(C)(c1ccc(O)cc1)c1ccc(O)cc1,13.7 µM (active),
Sc1ccccc1,14.1 µM (active),
Oc1ccc(C(c2ccc(O)cc2)(C(F)(F)F)C(F)(F)F)cc1,17.1 µM (active),
CCCCCCCCCc1ccc(O)cc1,5.76 µM (active),
CC(C)(O)C(=O)Nc1ccc([N+](=O)[O-])c(C(F)(F)F)c1,35.6 µM (active),
CCC(C)c1cc([N+](=O)[O-])cc([N+](=O)[O-])c1O (stereo not drawn),19.3 µM (active),
O=S(=O)(O)C(F)(F)C(F)(F)C(F)(F)C(F)(F)F,,inactive

# Test system: not listed separately
# Experiment: Tanguay_ZF_120hpf_MO24: Oregon State University Tanguay Lab 24 Hour Post-fertilization zebrafish Assay for Mortality (AID 2284389)
# Summary of the method: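 Embryo death at 24 hpf was recorded as present or absent in Tropical 5D zebrafish, dechorionated at 4 hpf and dosed statically from 6 hpf (28C, 0.64% DMSO); 5 uM trimethyltin chloride served as positive control.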
row,Compound,outcome
1,O=S(=O)(O)C(F)(F)C(F)(F)C(F)(F)C(F)(F)C(F)(F)C(F)(F)F,inactive
2,O=C(O)C(F)(F)C(F)(F)C(F)(F)C(F)(F)C(F)(F)F,inactive
3,O=C(O)C(F)(F)C(F)(F)C(F)(F)C(F)(F)C(F)(F)C(F)(F)C(F)(F)C(F)(F)F,inactive
4,NS(=O)(=O)C(F)(F)C(F)(F)C(F)(F)C(F)(F)C(F)(F)C(F)(F)C(F)(F)C(F)(F)F,inactive
5,O=C(O)C(F)(F)C(F)(F)C(F)(F)C(F)(F)C(F)(F)C(F)(F)C(F)(F)C(F)(F)C(F)(F)F,inactive
6,O=S(=O)(O)C(F)(F)C(F)(F)C(F)(F)C(F)(F)F,inactive

# Test system: not listed separately
# Experiment: Tanguay_ZF_120hpf_DP24: Oregon State University Tanguay Lab 24 Hour Post-fertilization zebrafish Assay for Delayed Development (AID 2284390)
# Summary of the method: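 Scored at 24 hpf as a binary present/absent call of delayed development by brightfield, with dead embryos not assessed. Embryos (5D wild type, chorion removed with pronase at 4 hpf) dosed statically from 6 hpf at 28 C in 0.64% DMSO.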
Compound,outcome,AC50
O=S(=O)(O)C(F)(F)C(F)(F)C(F)(F)C(F)(F)C(F)(F)C(F)(F)F,inactive,
O=C(O)C(F)(F)C(F)(F)C(F)(F)C(F)(F)C(F)(F)F,inactive,
O=C(O)C(F)(F)C(F)(F)C(F)(F)C(F)(F)C(F)(F)C(F)(F)C(F)(F)C(F)(F)F,inactive,
NS(=O)(=O)C(F)(F)C(F)(F)C(F)(F)C(F)(F)C(F)(F)C(F)(F)C(F)(F)C(F)(F)F,,16.4 µM (active)
O=C(O)C(F)(F)C(F)(F)C(F)(F)C(F)(F)C(F)(F)C(F)(F)C(F)(F)C(F)(F)C(F)(F)F,inactive,
O=S(=O)(O)C(F)(F)C(F)(F)C(F)(F)C(F)(F)F,inactive,

# Test system: not listed separately
# Experiment: Tanguay_ZF_120hpf_CRAN: Oregon State University Tanguay Lab 120 Hour Post-fertilization zebrafish Assay for Craniofacial Malformation (AID 2284397)
# Summary of the method: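 Scoring of craniofacial malformation as a binary endpoint was done at 120 hpf by brightfield microscopy and was not done in dead embryos. Exposure was static, starting at 6 hpf, in dechorionated wild-type embryos held singly at 28C with 0.64% DMSO final.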
Compound,AC50,outcome
O=S(=O)(O)C(F)(F)C(F)(F)C(F)(F)C(F)(F)C(F)(F)C(F)(F)F,85.1 µM (active),inactive
O=C(O)C(F)(F)C(F)(F)C(F)(F)C(F)(F)C(F)(F)F,,inactive
O=C(O)C(F)(F)C(F)(F)C(F)(F)C(F)(F)C(F)(F)C(F)(F)C(F)(F)C(F)(F)F,,inactive
NS(=O)(=O)C(F)(F)C(F)(F)C(F)(F)C(F)(F)C(F)(F)C(F)(F)C(F)(F)C(F)(F)F,3.27 µM (active),
O=C(O)C(F)(F)C(F)(F)C(F)(F)C(F)(F)C(F)(F)C(F)(F)C(F)(F)C(F)(F)C(F)(F)F,19.5 µM (active),
O=S(=O)(O)C(F)(F)C(F)(F)C(F)(F)C(F)(F)F,,inactive

# Test system: not listed separately
# Experiment: Tanguay_ZF_120hpf_AXIS: Oregon State University Tanguay Lab 120 Hour Post-fertilization zebrafish Assay for Axial Malformation (AID 2284398)
# Summary of the method: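 Scoring was binary (present or absent) for body-axis defects, judged by brightfield imaging at 120 hpf in surviving larvae. Exposure was static at 28C from 6 hpf in chorion-free 5D wild-type embryos, with 0.64% DMSO vehicle.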
Compound,AC50,outcome
O=S(=O)(O)C(F)(F)C(F)(F)C(F)(F)C(F)(F)C(F)(F)C(F)(F)F,84.8 µM (active),inactive
O=C(O)C(F)(F)C(F)(F)C(F)(F)C(F)(F)C(F)(F)F,,inactive
O=C(O)C(F)(F)C(F)(F)C(F)(F)C(F)(F)C(F)(F)C(F)(F)C(F)(F)C(F)(F)F,,inactive
NS(=O)(=O)C(F)(F)C(F)(F)C(F)(F)C(F)(F)C(F)(F)C(F)(F)C(F)(F)C(F)(F)F,,inactive
O=C(O)C(F)(F)C(F)(F)C(F)(F)C(F)(F)C(F)(F)C(F)(F)C(F)(F)C(F)(F)C(F)(F)F,,inactive
O=S(=O)(O)C(F)(F)C(F)(F)C(F)(F)C(F)(F)F,,inactive

# Test system: not listed separately
# Experiment: Tanguay_ZF_120hpf_MORT: Oregon State University Tanguay Lab 120 Hour Post-fertilization zebrafish Assay for Mortality (AID 2284399)
# Experimental: (§1) Tanguay_ZF_120hpf is a whole embryo, multiplexed endpoint assay using zebrafish larvae exposed for 120 hours post fertilization on a 96-well plate.Tanguay_ZF_120hpf_MORT is one of one assay component(s) measured or calculated from the Tanguay_ZF_120hpf assay. It is designed to make measurements of zebrafish development as detected with brightfield microscopy of developing zebrafish embryos.Data from the assay component Tanguay_ZF_120hpf_MORT was analyzed into 1 assay endpoints. This assay endpoint, Tanguay_ZF_120hpf_MORT, was analyzed in the positive analysis fitting direction relative to DMSO as the negative control and baseline of activity. Using a type of viability reporter, gain-of-signal activity can be used to understand changes in developmentals as they relate to the whole embryo. To generalize the intended target to other relatable targets, this assay endpoint is annotated to the zebrafish development intended target family, where the subfamily is embryonic mortality.
# (§2) Zebrafish husbandry: Tropical 5D wild-type adult zebrafish were housed in at an approximate density of 1000 per 100 gallon tank at the Sinnhuber Aquatic Research Laboratory, Oregon State University, Corvallis, OR. Each tank was kept at standard laboratory conditions of 28C on a 14-h light/10-h dark photoperiod in fish water consisting of reverse osmosis water supplemented with a commercially available salt (Instant Ocean). Spawning funnels were placed into the tanks the night prior, and embryos were collected and staged. To increase bioavailability, the chorion was enzymatically removed using pronase (63.6mg/ml, >/= 3.5U/mg, Sigma-Aldrich: P5147) at 4 hours post fertilization (hpf) using a custom automated dechorionator.Chemical exposures: Six hpf dechorionated embryos were placed 1 embryo per well in a 96-well plate prefilled with 90 ul of EM using automated embryo placement systems (AEPS). Ten microliters of each row of dilution plate 2 was added to 2 exposure plates. The final DMSO concentration used was 0.64% (vol/vol). Thirty-two embryos were also exposed to 5uM trimethyltin chloride (positive control). Plates were sealed to prevent evaporation and foil covered to reduce light exposure and kept in a 28C incubator. Embryos were statically exposed until 120 hpf. At 24 hpf, embryos were assessed for photomotor response using a custom photomotor response analysis tool (PRAT) and for developmental toxicity endpoints (MO24: mortality at 24 hpf, DP: developmental progression, SM: spontaneous movement, and NC: notochord distortion). At 120 hpf, locomotor activity was measured using Viewpoint Zebralab and assessed for 13 endpoints. Zebrafish acquisition and analysis program (ZAAP), a custom program designed to inventory, acquire, and manage zebrafish data, was used to collect developmental endpoints as either present or absent (i.e., binary responses were recorded). If mortality occurred for an embryo (at either 24 or 120 hpf), the non-mortality endpoints were not measured.
Compound,outcome,AC50
O=S(=O)(O)C(F)(F)C(F)(F)C(F)(F)C(F)(F)C(F)(F)C(F)(F)F,inactive,
O=C(O)C(F)(F)C(F)(F)C(F)(F)C(F)(F)C(F)(F)F,inactive,
O=C(O)C(F)(F)C(F)(F)C(F)(F)C(F)(F)C(F)(F)C(F)(F)C(F)(F)C(F)(F)F,inactive,
NS(=O)(=O)C(F)(F)C(F)(F)C(F)(F)C(F)(F)C(F)(F)C(F)(F)C(F)(F)C(F)(F)F,,5.51 µM (active)
O=C(O)C(F)(F)C(F)(F)C(F)(F)C(F)(F)C(F)(F)C(F)(F)C(F)(F)C(F)(F)C(F)(F)F,inactive,
O=S(=O)(O)C(F)(F)C(F)(F)C(F)(F)C(F)(F)F,inactive,

# Test system: not listed separately
# Experiment: Tanguay_ZF_120hpf_EDEM: Oregon State University Tanguay Lab 120 Hour Post-fertilization zebrafish Assay for Edema Malformation (AID 2284400)
# Summary of the method: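 Edema recorded as a binary endpoint under brightfield at 120 hpf, excluding embryos that died. Exposure was static, sealed, 28C, from 6 hpf in dechorionated wild-type larvae, final DMSO 0.64%, DMSO as baseline.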
Compound,AC50,outcome
O=S(=O)(O)C(F)(F)C(F)(F)C(F)(F)C(F)(F)C(F)(F)C(F)(F)F,85.1 µM (active),inactive
O=C(O)C(F)(F)C(F)(F)C(F)(F)C(F)(F)C(F)(F)F,,inactive
O=C(O)C(F)(F)C(F)(F)C(F)(F)C(F)(F)C(F)(F)C(F)(F)C(F)(F)C(F)(F)F,,inactive
NS(=O)(=O)C(F)(F)C(F)(F)C(F)(F)C(F)(F)C(F)(F)C(F)(F)C(F)(F)C(F)(F)F,,inactive
O=C(O)C(F)(F)C(F)(F)C(F)(F)C(F)(F)C(F)(F)C(F)(F)C(F)(F)C(F)(F)C(F)(F)F,,inactive
O=S(=O)(O)C(F)(F)C(F)(F)C(F)(F)C(F)(F)F,,inactive

# Test system: not listed separately
# Experiment: Tanguay_ZF_120hpf_MUSC: Oregon State University Tanguay Lab 120 Hour Post-fertilization zebrafish Assay for Muscle Malformation (AID 2284401)
# Experimental: as §1, with “plate.Tanguay_ZF_120hpf_MUSC” for “plate.Tanguay_ZF_120hpf_MORT”, “Tanguay_ZF_120hpf_MUSC” for “Tanguay_ZF_120hpf_MORT”, “Tanguay_ZF_120hpf_MUSC,” for “Tanguay_ZF_120hpf_MORT,”, “morphology” for “viability”, “myogensis.” for “embryonic mortality.”
# as §2
Compound,AC50,outcome
O=S(=O)(O)C(F)(F)C(F)(F)C(F)(F)C(F)(F)C(F)(F)C(F)(F)F,84.8 µM (active),inactive
O=C(O)C(F)(F)C(F)(F)C(F)(F)C(F)(F)C(F)(F)F,,inactive
O=C(O)C(F)(F)C(F)(F)C(F)(F)C(F)(F)C(F)(F)C(F)(F)C(F)(F)C(F)(F)F,,inactive
NS(=O)(=O)C(F)(F)C(F)(F)C(F)(F)C(F)(F)C(F)(F)C(F)(F)C(F)(F)C(F)(F)F,,inactive
O=C(O)C(F)(F)C(F)(F)C(F)(F)C(F)(F)C(F)(F)C(F)(F)C(F)(F)C(F)(F)C(F)(F)F,,inactive
O=S(=O)(O)C(F)(F)C(F)(F)C(F)(F)C(F)(F)F,,inactive
